Assay results published in PubChem BioAssay AID686971 (National Center for Advancing Translational Sciences (NCATS), 2013).
Screen size: about 360,000 compounds; about 7,500 (2.1%) were called active. Another 8% or so got no clear call; they are omitted. The call rests on the fitted dose curve; in most records, active means well fitted cell-killing curve with a large enough effect; inconclusive means small, poorly fitted or top-dose-only effect, or effect the other way, or another doubt; inactive means no such curve, though single readings can be large or run the other way. What follows is part of a selection rich in actives, with near analogues and random picks from the rest. A call without a number means that no potency is given here.
Potency means the concentration at half of the fitted maximal effect.

Assay: qHTS for induction of synthetic lethality in tumor cells producing 2HG: qHTS for the HT-1080-IDH1KD cell line
Settings: HT-1080 IDH1 knockdown viability, ATP luminescence, 48 h; series mostly up to 46.1 µM
In short: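 Cytotoxicity counter-line: IDH1KD HT-1080, 48 h, CellTiter-Glo. Curves classed by r2, magnitude and activity.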
For `C=CCc1ccc(OCCOc2cccc(/C=N/n3cnnc3)c2)c(OC)c1`, the Potency was “inactive”.
For `Cc1ccc(O)c(CNc2nc3ccccc3[nH]2)c1`, the Potency was “inactive”.
In the case of `CC(C)(O)C1=C[N+](=O)CC=C1`, the Potency is reported as “inactive”.
In the case of `N#CCCN(C(=S)Nc1ccc(Cl)c(Cl)c1)C1CCCCC1`, the Potency is reported as “inactive”.
In the case of `CCOC(=O)C1(C)CCCN(C(=O)c2ccc(F)c(Cl)c2)C1` (stereo unspecified), the Potency is reported as “inactive”.
With `Nc1ccccc1-c1nc2ccncc2[nH]1` the Potency was “inactive”.
In the case of `COc1cccc(C(=O)Nc2ccc(N3CCCC3)cc2)c1`, the Potency is reported as 18.4 µM (active).
With `OC(c1ccc(F)cc1)c1ncc(-c2cccc(C(F)(F)F)c2)[nH]1` (stereo unspecified) the Potency was “inactive”.
In the case of `O=C(COC(=O)c1ccccc1C(=O)N1CCN(c2ccccc2)CC1)NCc1ccccc1`, the Potency is reported as “inactive”.
For `CCOC(=O)C1CCCN(C(=O)c2cccc3ccccc23)CC1` (stereo unspecified), the Potency was “inactive”.
With `COC(=O)c1ccc(NCC(=O)c2ccccc2)cc1` the Potency was “inactive”.
For `CCOc1ccc(CCN2C(=O)C(=O)N([C@@H](CC(C)C)CN3CCC[C@H]3CN3C(=O)C(=O)NC[C@@H]3Cc3ccccc3)C[C@@H]2CC(C)C)cc1`, the Potency was “inactive”.
With `NC1=CC(=O)C(=O)c2cccnc21` the Potency was 11.6 µM (active).
For `COCC(C)OC(=O)c1c(N)n(CCCN2CCOCC2)c2nc3ccccc3nc12` (stereo unspecified), the Potency was “inactive”.
For `O=C1C=C(c2ccc(Cl)cc2)C(=O)N1Nc1ccccc1`, the Potency was 18.4 µM (active).
In the case of `CC(=O)Nc1cnc(-c2ccc(O)cc2C)cn1`, the Potency is reported as “inactive”.
In the case of `Cc1ccc(C)c(CN2CCC(CNC(=O)Nc3ccc(C)c(F)c3)CC2)c1`, the Potency is reported as “inactive”.
With `O=C(/C=C/Sc1ncn[nH]1)c1ccc(Cl)cc1` the Potency was 5.8 µM (active).
With `C[C@H]1CN([C@@H](C)CO)C(=O)CCCn2cc(nn2)CO[C@@H]1CN(C)S(=O)(=O)c1cccc(C#N)c1` the Potency was “inactive”.
With `O=C(CCc1ccccc1)NNc1ccc(F)cc1` the Potency was 2.31 µM (active).
For `COc1ccc(-c2csc(C(O)c3cccc(Cl)c3)n2)cn1` (stereo unspecified), the Potency was “inactive”.
With `COC(=O)[C@]12CCCCC=C1N(Cc1ccc3c(c1)OCO3)C(=O)[C@H](CC(=O)NCc1cccs1)C2` the Potency was “inactive”.
With `CC(=O)c1cccc(-c2cnc3c(NC=O)cc(-c4cccc(C(=O)N(C)C)c4)cn23)c1` the Potency was “inactive”.
For `Cc1cccc(-n2ncc(Cl)c(Cl)c2=O)c1`, the Potency was 20.6 µM (active).
In the case of `CC(Sc1ccc(S(=O)(=O)N2CCN(C)CC2)cn1)C(=O)NC1CCCC(C)C1C` (stereo unspecified), the Potency is reported as “inactive”.
In the case of `Cc1nnnn1/C(=C\c1ccccc1)C(=O)OCC(=O)N1CC2(C)CC1CC(C)(C)C2` (stereo unspecified), the Potency is reported as 14.6 µM (active).
For `C[C@@H]1CN([C@H](C)CO)C(=O)CCCn2cc(nn2)CO[C@H]1CN(C)S(C)(=O)=O`, the Potency was “inactive”.
In the case of `Cc1ccc(-c2csc(-c3cc(C)on3)n2)cc1`, the Potency is reported as “inactive”.
For `c1cc(-c2ccc3[nH]ccc3c2)n2ccnc2c1`, the Potency was “inactive”.
With `Cc1ccc(-c2nc3c(C)cc(Br)cn3c2Cc2ccccc2)cc1` the Potency was “inactive”.
With `O=C(NCc1ccccc1Cl)c1csc([C@@H]2O[C@H](CO)[C@@H](O)[C@H]2O)n1` the Potency was “inactive”.
For `Cc1cc(C(=O)CCC(=O)NNC(=O)c2ccccc2O)c(C)s1`, the Potency was “inactive”.
With `COc1ccc(NC(=O)/C(C#N)=C\c2cc(OC)c(OCc3ccc(C(=O)O)cc3)cc2Br)cc1` the Potency was “inactive”.
In the case of `Cc1ccccc1C#CC1=CC(=O)CC(C)(C)C1`, the Potency is reported as “inactive”.
In the case of `Nc1ncnc2c1ncn2[C@@H]1O[C@H](C(=O)NCC(F)(F)F)[C@@H](O)[C@H]1O`, the Potency is reported as “inactive”.
For `CC(C)c1cc(C(=O)NC2CCCCCC2)c2ccccc2n1`, the Potency was “inactive”.
With `O=C(Nc1ccc(C(=O)N2CCOCC2)cc1)Nc1cccc(C(F)(F)F)c1` the Potency was “inactive”.
With `COC(=O)c1ccc2nc(-c3ccc(C)cc3)c(Cc3ccc(OC)cc3C)n2c1` the Potency was “inactive”.
For `COc1ccccc1NC(=O)C1CCCN1S(=O)(=O)c1ccc(Cl)cc1` (stereo unspecified), the Potency was “inactive”.
For `O=C(NCCc1cccc(F)c1)C1CC(O)CN1C(=O)Nc1ccccc1` (stereo unspecified), the Potency was “inactive”.
With `COC(=O)[C@]12CCCCC=C1N(Cc1cccc3ccccc13)C(=O)[C@H](CC(=O)N1CCOCC1)C2` the Potency was “inactive”.
For `Cc1ccc(-c2nn(-c3ccccc3)cc2C(=O)NCCCN2CCCC2=O)cc1`, the Potency was “inactive”.
In the case of `COc1ccc(OC)c(C(O)c2ncc(-c3cccc(C(F)(F)F)c3)[nH]2)c1` (stereo unspecified), the Potency is reported as “inactive”.
In the case of `COc1cc(OC)c(C(=O)NCc2ccc3c(c2)OCO3)cc1OC`, the Potency is reported as “inactive”.
For `Nc1ncnc2c1ncn2[C@@H]1O[C@H](CNC(=O)[C@H](N)Cc2cccnc2)[C@@H](O)[C@H]1O`, the Potency was “inactive”.
For `CCOC(=O)c1ccc(NC(=O)c2nc[nH]c2C(=O)NCc2ccccc2)cc1`, the Potency was “inactive”.
For `COc1cccc(-c2cnc3c(NC(C)=O)cc(-c4cc(F)ccc4OC)cn23)c1`, the Potency was 9.2 µM (active).
For `O=C(Oc1ccc(-c2nc(-c3ccccn3)no2)cc1)c1ccccc1`, the Potency was 2.31 µM (active).
In the case of `CCCC(=O)Nc1nc2ccc(NC(=O)c3c(F)c(F)c(OC)c(F)c3F)cc2s1`, the Potency is reported as 0.651 µM (active).
With `CS(=O)(=O)Nc1ccc(C2=NN(S(C)(=O)=O)C(c3cccs3)C2)cc1` (stereo unspecified) the Potency was “inactive”.
For `COc1cccc(/C=N\NC(=O)C2=NNC(=O)C2C)c1O` (stereo unspecified), the Potency was 25.9 µM (active).
With `C[C@@H]1CN([C@H](C)CO)S(=O)(=O)c2ccc(C#C[C@@H](C)O)cc2O[C@@H]1CN(C)Cc1ccc(-c2ccccc2)cc1` the Potency was “inactive”.
With `CCN1CCC2(CC1)N=C(c1ccc(F)cc1)C(=S)N2C(=O)c1ccc(C)cc1` the Potency was 23.1 µM (active).
With `COc1ccc(C2CC(c3cccc(OC)c3)=NN2c2ccc(S(N)(=O)=O)cc2)cc1` (stereo unspecified) the Potency was 16.4 µM (active).
For `COCCCNC(=O)c1cccc2c(-c3ccc(O)c(OC)c3)coc12`, the Potency was “inactive”.
In the case of `COc1ccc2nc(/N=C(\N)NC(=O)Nc3ccccc3)nc(C)c2c1`, the Potency is reported as “inactive”.
With `COc1ccc(C2=NN(c3nc4ccccc4s3)C(=O)C2)cc1` the Potency was “inactive”.
For `O=C(OCc1ccccc1)N1CCC2CC1c1ccc(-c3ccc4c(c3)OCO4)cc12` (stereo unspecified), the Potency was “inactive”.
With `CCc1nc(C)ccc1OCC(=O)N(CC)CC` the Potency was “inactive”.
For `COc1ccc(NC(=O)c2sc(=O)n(Cc3ccc(S(=O)(=O)N(C)C)cc3)c2C)cc1`, the Potency was “inactive”.
In the case of `CCCNC(=O)C1(C)CCCN(C(=O)c2cccc(OC(C)=O)c2C)C1` (stereo unspecified), the Potency is reported as “inactive”.
For `O=C(C(=O)N1CCC(c2ccccc2)CC1)c1ccccc1`, the Potency was “inactive”.
In the case of `Cc1ccc(C)c(NC(=S)NNC(=S)Nc2ccc(C(C)C)cc2)c1`, the Potency is reported as 23.1 µM (active).
For `Cc1ccc(C(=O)Nc2ccc(NC(=O)c3cccs3)cc2)c(C)c1`, the Potency was 16.4 µM (active).
In the case of `COC(=O)[C@]12CCCCC=C1N(Cc1ccco1)C(=O)[C@H](CC(=O)NCC1CCCCC1)C2`, the Potency is reported as “inactive”.
In the case of `CCC1(C)Cc2c(sc3[nH]c(=S)n(Cc4ccccc4)c(=O)c23)CO1` (stereo unspecified), the Potency is reported as 14.6 µM (active).
In the case of `Cc1ccc(Oc2cnn(-c3ccccc3)c(=O)c2Br)cc1`, the Potency is reported as “inactive”.
In the case of `CNC(=O)C[C@H]1C(=O)N(Cc2ccccc2)C[C@@H]1CSC`, the Potency is reported as “inactive”.
For `COc1ccc(-c2ccc(CN3C(C(C)C)C(=O)N(Cc4cn(CC5CCCCC5)nn4)CCS3(=O)=O)cc2)cn1` (stereo unspecified), the Potency was “inactive”.
For `Fc1cnc(N2CCOCC2)nc1NCc1ccccc1`, the Potency was “inactive”.
With `COc1cc(C(O)c2nc(-c3cccc(C(=O)O)c3)cs2)ccc1F` (stereo unspecified) the Potency was “inactive”.
In the case of `CCOc1ccc(C(CC(=O)O)NC(=O)Cc2ccccc2)cc1OC` (stereo unspecified), the Potency is reported as “inactive”.
In the case of `COc1ccc(NC(=O)C2Cc3c(-c4cccc(NC(C)=O)c4)ccnc3O2)cc1OC` (stereo unspecified), the Potency is reported as “inactive”.
With `O=C(c1ccc(CS(=O)Cc2ccccc2Cl)o1)N1CCN(c2ccccc2)CC1` (stereo unspecified) the Potency was “inactive”.
In the case of `O=C(N/N=C\c1cccnc1)c1cc(-c2ccccc2)nc2c(Cl)cccc12`, the Potency is reported as 9.2 µM (active).
With `O=C(C(=O)N1CCN(c2ccccc2)CC1)c1ccc2c(c1)OCO2` the Potency was “inactive”.
For `CC1(C)N=C(N)NC(Nc2ccc(Cl)cc2)=N1`, the Potency was “inactive”.
In the case of `CC1=C(C(=O)N(C)C)CC(CC(=O)NCCc2ccccn2)C(=O)N1CCC1=CCCCC1` (stereo unspecified), the Potency is reported as “inactive”.
With `C[C@H]1COc2cc(N3CCSCC3)ccc2S(=O)(=O)N1` the Potency was “inactive”.
In the case of `O=C1C(=O)N(CC2COc3ccccc3O2)c2ccccc21` (stereo unspecified), the Potency is reported as “inactive”.
In the case of `COCOc1cccc(CN2CCC(C)(Oc3ccc(SC)cc3)C2)c1` (stereo unspecified), the Potency is reported as “inactive”.
For `COc1ccc(CNc2ncnc3ccccc23)cc1`, the Potency was “inactive”.
In the case of `c1ccc2c(NC3C4CC5CC(C4)CC3C5)nc(N3CCOCC3)nc2c1` (stereo unspecified), the Potency is reported as 18.4 µM (active).
In the case of `O=C(NCCN1CCOCC1)C1CCN(S(=O)(=O)c2ccccc2)CC1`, the Potency is reported as “inactive”.
For `O=C(Nc1cccc2ccccc12)c1[nH]c(-c2ccccc2)c2c1C(=O)N(C1CC1)C2=O`, the Potency was “inactive”.
In the case of `CCOCCC(=O)Nc1ccc2c(c1)c(=O)n(C)n2-c1ccc2ccccc2c1`, the Potency is reported as 1.46 µM (active).
With `C[C@]12CC[C@H](O)CC1=CCC1C2CC[C@@]2(C)C1CC[C@@H]2NC(=O)CCC(=O)O` (stereo partly specified) the Potency was “inactive”.
In the case of `Cc1ccc(NC(=O)c2ccco2)cc1`, the Potency is reported as “inactive”.
In the case of `O=C(NN=Cc1ccccc1O)NN=Cc1ccccc1O`, the Potency is reported as 8.2 µM (active).
For `COc1ccc(CNC(=O)CCn2cccc2)cc1`, the Potency was “inactive”.
For `Cc1nccn1-c1ccc(NC(=O)[C@H]2O[C@@H](n3cnc4c(N)ncnc43)[C@H](O)[C@@H]2O)cc1`, the Potency was “inactive”.
In the case of `O=C(NC1CCCCC1)C(c1cc2ccccc2o1)n1c(=O)c(-c2ccco2)nc2ccccc21` (stereo unspecified), the Potency is reported as “inactive”.
In the case of `CC(C)CCNC(=O)c1[nH]c(C(F)(F)F)nc1-c1ccccc1`, the Potency is reported as “inactive”.
In the case of `COc1ccc(CCC(=O)c2ccc(OC)cc2)cc1`, the Potency is reported as “inactive”.
In the case of `CSc1ncnc2c1ncn2CCCNCC1CCCCC1`, the Potency is reported as “inactive”.
For `Cn1c(NCc2cccnc2)nc2cc(-c3ccc(F)cc3)sc2c1=O`, the Potency was “inactive”.
